# Sm TGR inh = S. mansoni TGR enzyme inhibition. Q962Y6. purified TGR, DTNB reduction, TNB absorbance 405 nm. Potency, µM (highest dose often 114 µM), for inactives: at the top dose activity change, negative = inhibition, most hits filed as inhibitors. hit rate 3% among 360,000; also: nearly all actives have a fitted effect of over 60% in size
#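 Kinetic colorimetric format: TGR-catalysed, NADPH-driven DTNB reduction monitored via TNB absorbance. Enzyme dispensed at 20 nM; compound exposure 15 min at room temperature before reaction start.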
# TbPYK inhibitor = T. brucei pyruvate kinase inhibition | TbPYK enzyme, Kinase-Glo Plus ATP luminescence, 45 min | Potency, µM (highest dose often 76.8 µM), inactives show at the highest dose activity, negative = inhibition, hits mostly inhibitors | hit rate 0.12% among 410,000 | AID 624173; also: nearly all actives have a fitted effect of over 50% in size
#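 T. brucei PYK with substrate was exposed to pin-transferred compounds across a concentration series, then started with 130 uM ADP (final). After 45 min at room temperature, Kinase-Glo Plus luminescence was read, normalized and curve-fitted.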
# LmPK inh = blocks Leishmania mexicana pyruvate kinase activity | purified LmPK, Kinase-Glo ATP luminescence, 1 h | Potency, µM (top dose mostly 57.5 µM), inactives show at the top dose activity change, negative = inhibition, actives largely listed as inhibitors | hit rate 0.37% among 290,000
# Target sequence (Q27686 whole entry, looked up): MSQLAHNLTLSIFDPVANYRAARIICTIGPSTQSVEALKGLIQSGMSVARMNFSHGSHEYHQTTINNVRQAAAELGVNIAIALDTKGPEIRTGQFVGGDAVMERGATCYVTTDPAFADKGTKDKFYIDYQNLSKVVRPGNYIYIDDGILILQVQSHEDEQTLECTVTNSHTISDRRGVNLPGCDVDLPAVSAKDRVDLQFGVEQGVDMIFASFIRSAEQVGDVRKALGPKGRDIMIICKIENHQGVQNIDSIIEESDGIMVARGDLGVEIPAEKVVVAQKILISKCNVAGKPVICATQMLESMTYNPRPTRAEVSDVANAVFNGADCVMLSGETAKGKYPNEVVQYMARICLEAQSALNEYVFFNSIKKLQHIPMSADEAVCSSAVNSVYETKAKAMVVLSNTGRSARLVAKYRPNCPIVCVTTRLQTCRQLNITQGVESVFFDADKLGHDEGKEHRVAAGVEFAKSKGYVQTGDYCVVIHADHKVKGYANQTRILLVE
#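 Pyruvate kinase activity monitored as ATP production (luciferase luminescence). Conditions: 0.1 nM enzyme, 0.5 mM PEP, 0.1 mM ADP, 1 h, RT; normalized against uninhibited and no-enzyme wells.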
# RE007 growth inh = less growth of the S. pombe RE007 Vpr strain | hit rate 0.21% among 360,000 | Potency, µM (doses to about 92.2 µM), without a hit: at the top dose activity change, negative = less growth, most hits filed as inhibitors | S. pombe RE007 Vpr strain, BacTiter-Glo ATP luminescence, 24 h; active = well fitted falling curve with a large enough effect; inconclusive = small, poorly fitted or top-dose-only effect; inactive = no such curve, though single readings can be large or run the other way; also: nearly all actives have a fitted effect of over 50% in size
#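 Fission yeast strain RE007, carrying one chromosomally integrated HIV-1 vpr copy, was seeded at OD 0.01 in PMG+AL medium with 23 nL pinned compound. After 24 h at 30 °C and 99% humidity, viability was read by BacTiter-Glo luminescence.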
# Active calls of the source: *; ? = inconclusive; . = no result shown; [ ] = remark or other dose. Compounds with a hit are over-represented: about 3% of the library has one in this group of screens. Unless noted, calls follow the shape of the dose curve; as a rule, active = well fitted curve in the direction sought with a large enough effect; inconclusive = small, poorly fitted or top-dose-only effect, or another doubt; inactive = no such curve, though single readings can be large; an effect the other way counts as inactive or inconclusive. % is scaled to controls: 0 for no effect and ±100 for the full control effect; potency is read from the fitted curve at half-maximal effect.
SMILES,Sm TGR inh,TbPYK inhibitor,LmPK inh,RE007 growth inh
NC(Cc1c[nH]c2ccc(OCc3ccccc3)cc12)C(=O)O (stereo not given),11.2µM*,-4.7%,-7.5%,-13.5%
CC(=O)Nc1cc([As](=O)(O)O)ccc1O,7.08µM*,0.2%,-2.2%,-5.3%
O=C1NC(=O)/C(=C\c2ccc(N3CCOCC3)o2)N1,8.91µM*,-28.2%,-3.6%,0.9%
COC(=O)c1c(S(C)(=O)=O)nc(-c2ccccc2)[nH]c1=O,25.1µM*,-3.6%,0.9%,13.5%
O=C(CSc1nnc(-c2cccnc2)n1Cc1ccco1)c1ccccc1,-30.8%,-21.4%,-0.1%,1.3%
O=C(NC1CCCCC1)C(c1ccncc1)N(Cc1ccc2c(c1)OCO2)C(=O)C(F)(F)F (stereo not given),44.7µM*,-8.9%,-3.4%,16.4%
FC(F)(F)c1cnc(NNC(=S)Nc2cccnc2)c(Cl)c1,-9.3%,-5.4%,4.5%,3.1%
CCc1ccccc1Nc1ncnc2c1cnn2-c1ccc(Cl)cc1,-0.3%,1.3%,.,.
Cc1occc1-c1nnc(SCC(=O)c2c[nH]c3ccccc23)n1C,17.8µM*,-16.2%,2.2%,19.6%
CCOC(=O)/C=C/C(=O)Nc1ccc(S(=O)(=O)Nc2nccs2)cc1,44.7µM*,-5.7%,-2.7%,4.2%
Cc1ccc(-n2nc(-c3ccco3)cc2C(=O)O)cc1,25.1µM*,-7.3%,14.8%,2.1%
CSc1ccccc1OCc1cc(C(=O)N2CCSCC2)no1,0.0%,-10.2%,0.4%,-3.9%
Cn1c(N2CCOCC2)nc2c1c(=O)n(Cc1ccc(Cl)c(Cl)c1)c(=O)n2C,-0.6%,0.9%,2.6%,2.3%
CN1CCN(C(=O)Nc2ccccc2CC[N+](=O)[O-])CC1,31.6µM*,-0.6%,-2.9%,22.2%
Cn1c(=O)[nH]c(=O)c2c1nc(N1CCNCC1)n2Cc1ccccc1,?,2.9%,4.5%,-8.0%
CCn1c(SCC(=O)N/N=C/C=C/c2ccco2)nnc1-c1ccccc1,35.5µM*,-27.9%,-2.3%,-4.5%
CC1(C)CC(=O)C(CC2=C(O)CC(C)(C)CC2=O)C(=O)C1,23.5%[11.4 µM],-21.9%,8.3%,13.2%
Cc1c(NC(=O)CN(c2ccccc2)S(=O)(=O)c2ccc(F)cc2)c(=O)n(-c2ccccc2)n1C,25.3%,-8.5%,1.5%,-9.6%
C=CCNC(=O)N1CCc2nc(-c3ccccc3)c3c(c2C1)CO[C@@H](C)C3,.,.,3.6%[11.5 µM],.
CCCCN1CCCC1C(=O)Nc1c(C)cc(C)cc1C (stereo not given),.,0.8%,.,.
c1ccc(CNc2ccc3ccccc3n2)nc1,2.3%,-6.5%,17.8µM*,-10.1%
S=c1[nH]nc(-c2ccccn2)n1/N=C/c1ccccc1,-6.9%,?,4.4%,8.2%
Cc1ccc(S(=O)(=O)Cc2ccc(C(=O)N3CCc4ccccc4C3)o2)cc1,39.8µM*,-3.7%,0.9%,13.6%
CCc1ccc2occ(CC(=O)Nc3ccc(C)c(C)c3)c2c1,1.7%,3.0%,.,.
CCC(C(=O)NC1C(=O)N2C(C(=O)O)=C(CSc3nnc(C)s3)CSC12)c1ccccc1 (stereo not given),3.98µM*,2.9%,.,-2.0%
SMILES,Sm TGR inh,TbPYK inhibitor,LmPK inh,RE007 growth inh
CC(=O)Nc1cccc(C2=CC(c3ccco3)n3ncnc3N2)c1 (stereo not given),12.6µM*,.,2.8%,.
CC1(C)Cc2c(C#N)c(N)sc(=S)c2CO1,?,-9.7%,4.3%,1.5%
Cc1ccc2c(c1)C(c1ccccc1)N(C(=O)COc1ccc(Cl)cc1Cl)CC(=O)N2 (stereo not given),1.1%,-7.2%,.,.
CCOC(=O)C1C(c2cccs2)NC(=O)N(C)C1(O)C(F)(F)F (stereo not given),-16.9%,3.6%,-0.8%,10.1%
N#CCc1ccccc1C(=O)OCC(=O)N(Cc1ccccc1)Cc1ccccc1,-4.4%,-2.4%,.,-5.7%
CCOc1ccccc1NC(=O)Nc1nnc(N2CCCC(C)C2)s1 (stereo not given),-12.4%,-1.0%,.,.
Cc1c(NC(=O)/C=C/c2cn(-c3ccccc3)nc2-c2ccc(F)cc2)c(=O)n(-c2ccccc2)n1C,3.16µM*,?,0.3%,3.0%
O=[N+]([O-])/C(=C\Nc1ccc(F)cc1F)S(=O)(=O)c1ccccc1,10µM*,-7.6%,8.4%,15.0%
O=C1OC(/C(=C\Nc2ccc(F)cc2F)[N+](=O)[O-])c2ccccc21 (stereo not given),11.2µM*,-4.7%,10.8%,-6.0%
CC(=O)C1(C)OC(N)=C(C#N)C(c2ccccc2)C1(C#N)C#N (stereo not given),11.2µM*,-21.9%,-0.4%,18.2%
COC(=O)c1cccc(N/C=C(\[N+](=O)[O-])S(=O)(=O)c2ccccc2)c1,?,0.5%,-3.1%,1.0%
Cc1ccc(/C=N/n2c(-c3cccnc3)n[nH]c2=S)s1,-6.5%,?,-3.9%,5.3%
CC(=O)c1ccc(-n2c(CCC(=O)O)ccc2-c2ccc(Cl)cc2)cc1,0.0%,11.3%,7.2%,-7.5%
COc1cc(C2OCC3C(c4ccc(OC5OC(CO)C(O)C(O)C5O)c(OC)c4)OCC23)ccc1O (stereo not given),35.5µM*,-11.9%,4.9%,-10.8%
COc1ccc(OCC(=O)Nc2nc(-c3ccc(Br)cc3)ns2)cc1,7.8%,-3.8%,.,.
COc1cc(/C=N/Nc2cccc(C)c2)ccc1OC(=O)c1cccs1,-28.8%,-12.2%,5.5%,137.9%
Cc1cc(NC(=O)c2ccc3c(c2)OCO3)ccc1NC(=O)c1ccco1,-2.0%,-9.3%,14.1µM*,-15.7%
S=c1[nH]nc(Cc2cccs2)n1-c1cccc2ccccc12,-7.5%,?,7.94µM*,.
Cn1c(=O)c(=O)n(C)c2cc(NC(=O)c3cccc(F)c3)c(Cl)cc21,-1.8%,1.6%,.,.
Cn1c(SCC(=O)N/N=C/C=C/c2ccco2)nc2ccccc21,22.4µM*,-15.6%,-1.9%,-23.9%
CC(N)=Nc1ccc([N+](=O)[O-])cc1,-2.0%,8.3%,-3.2%,-12.7%
COC(=O)[C@]12CCCCC=C1N(Cc1cccc3ccccc13)C(=O)[C@H](CC(=O)NCc1ccc(OC)c(OC)c1)C2,.,4.6%,.,1.3%
Cn1nnnc1Sc1ncnc2scc(-c3cccs3)c12,3.55µM*,-23.5%,.,.
CCN(CC)CCN(C(=O)c1ccc(N2C(=O)CCC2=O)cc1)c1nc2cc3c(cc2s1)OCCO3,44.7µM*,-3.2%,-3.9%[11.5 µM],-5.5%
COCCCN(Cc1ccco1)C(=O)c1cc2c(s1)-c1ccccc1OC2,-2.0%,1.6%,.,.
O=C1CSC(=S)N1N=Cc1c(F)cccc1Cl,.,-6.8%,.,-5.9%
COc1ccc(OCc2nc3ccccc3[nH]2)cc1,-18.7%,-8.6%,17.8µM*,-2.5%
CCCOc1ccc(F)cc1-c1cc(C(=O)NCc2ccco2)[nH]n1,.,-8.2%,.,6.8%
N#CC(C#N)=C1c2cc(S(=O)(=O)NCCO)ccc2-c2ccc(S(=O)(=O)NCCO)cc21,4.47µM*,5.4%,4.3%,1.1%
